Screens from PubChem BioAssay.
MITF inh: blocks human microphthalmia-associated transcription factor; inhibition, % at 2.6 µM; AID 1259374; O75030; AlphaScreen MITF homodimerization, bead proximity signal; 0.91% of 650,000 active; in the data active = inhibition above about 50%;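 note: 0% = vehicle wells with protein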
TEAD-YAP inh: TEAD-YAP interaction inhibition; HEK-TIYL cells, TEAD-Gal4/YAP UAS-luciferase luminescence; inhibition, % at 9.12 µM; 1.4% of 640,000 active; AID 1259422; in the data active = inhibition above about 32%;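 note: 0% = median of test compound wells and 100% = reference inhibitor wells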
GPR151 activ: activates the human receptor GPR151; AID 1508602; activation, % at 11.2 µM; 1% of 650,000 active; Q8TDV0; PathHunter beta-arrestin GPR151 cells, luminescence; in the data active = activation above about 4.9%;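 note: 0% = median of compound wells and 100% = cells with positive control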
Target sequence (Q8TDV0 whole entry, looked up): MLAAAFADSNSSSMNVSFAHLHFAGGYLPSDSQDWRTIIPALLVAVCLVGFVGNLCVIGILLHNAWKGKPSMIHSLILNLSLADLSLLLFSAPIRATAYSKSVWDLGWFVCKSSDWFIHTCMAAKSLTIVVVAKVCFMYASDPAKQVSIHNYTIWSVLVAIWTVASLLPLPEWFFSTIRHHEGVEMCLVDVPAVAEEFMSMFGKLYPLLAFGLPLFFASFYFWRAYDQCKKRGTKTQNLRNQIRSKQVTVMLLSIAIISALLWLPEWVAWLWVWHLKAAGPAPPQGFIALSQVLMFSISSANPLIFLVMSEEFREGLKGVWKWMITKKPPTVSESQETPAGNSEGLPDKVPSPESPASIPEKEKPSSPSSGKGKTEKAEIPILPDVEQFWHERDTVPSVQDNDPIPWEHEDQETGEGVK
FBW7 activator: activators of human E3 ligase FBW7. Q969H0. AlphaScreen FBW7–phospho-cyclin E peptide binding, activator screen. normalized activity (activation), % at 26.1 µM. 0.13% of 650,000 active. AID 1259310; in the data active = normalized activity above about 1.9%;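 note: purified mutant Fbw7 with reduced substrate affinity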
An asterisk follows results filed as active; . = not tested or not shown. A selection: hits, their analogues and other compounds. The true share with any hit is near 3.5%.

SMILES	MITF inh	TEAD-YAP inh	GPR151 activ	FBW7 activator
O=C(CN1Cc2ccccc2OC(c2ccccc2F)C1)NC1CCC(O)CC1 (configuration not stated)	-4.7	-4.8	-1.1	0.2
Cc1ncn(-c2ccc(Nc3nccc(-c4cc(N5CCOCC5)cc(S(C)(=O)=O)c4)n3)cc2)n1	-1.3	41.3*	0.3	-0.1
CCCCNc1cc(N2CCN(CCO)CC2)c2noc3c2c1C(=O)c1ccccc1-3	53.8*	19.6	-0.8	-0.4
O=C1NN(c2ccc(I)cc2)C(=O)/C1=C\c1ccccc1O	53.6*	0.1	-0.8	0.2
COc1ccc(NCc2ccc(C(=O)O)o2)cc1	28.0	-3.1	-0.9	0.0
Cc1nn(-c2ccccc2)c(N2CCCCC2)c1/C=N/Nc1ccccn1	7.0	60.9*	-1.0	-0.1
COC(=O)c1cc(OC)c(OC)cc1NC(=S)NC(=O)c1ccccc1	-1.4	33.4*	-0.8	-0.1
Cc1c(C(=O)N2CCN(c3cccc(Cl)c3)CC2)sc2ncnc(N(C)c3ccccc3)c12	-7.0	-1.6	0.8	-0.3
Cc1cc(NC(=O)C2=NNC(=O)CC2)ccc1Br	-7.9	-72.8	-1.1	-0.2
C/C(CC(=O)NCC(C)C)=N\NC(=O)COc1ccccc1C	3.5	5.0	0.5	-0.1
CC(=O)Nc1nc(-c2ccc3c(c2)CCN3C(C)=O)c(C)s1	-11.8	52.9*	-0.7	0.9
N#Cc1ccc(OCC(=O)NNS(=O)(=O)c2ccc(Cl)c([N+](=O)[O-])c2)cc1	-12.3	4.5	-0.7	0.1
O=C(COc1ccccc1)N/N=C/c1ccc(Br)s1	6.1	4.4	1.8	0.0
COc1ccc(OC)c(CCNC(=O)CN2C(=O)C3CCCN3c3ncc(Cl)cc32)c1 (configuration not stated)	5.2	-2.3	-1.3	0.6
COc1cc(C=O)ccc1OCCc1ccccc1	5.9	32.9*	-9.3	0.1
CCOC(=O)N1CCN(c2cc(NC(C)C)c3c4c(onc24)-c2ccccc2C3=O)CC1	70.7*	10.5	1.5	-1.3
O=C(Nc1ccc(Cl)cc1Cl)NC1CC(=O)N(c2cccc(F)c2)C1 (configuration not stated)	0.0	-3.7	0.6	0.2
CC(=O)c1ccccc1OCc1ccccc1C	7.2	5.2	0.2	2.6*
CC[C@H](C)[C@@H]1NC(=O)[C@H]2CN(C(=O)c3ccc(-c4ccccc4)cc3)CCN2C1=O	-9.7	1.8	0.7	-0.2
CC(=O)Oc1cc(N2CCOCC2)c(OC(C)=O)c2c1C(=O)c1ccccc1C2=O	25.0	64.4*	-1.4	-0.6
Cc1ccc(NC(=O)CC2Sc3ccccc3NC2=O)c([N+](=O)[O-])c1 (configuration not stated)	2.2	48.1*	1.3	-0.2
O=C1OC(c2ccc(-c3ccccc3)cc2)=N/C1=C\c1cccc(F)c1	-3.0	-3.2	0.0	0.0
O=C(CN1C(=O)CC(c2ccco2)Sc2ccccc21)NCc1ccccc1 (configuration not stated)	9.8	10.4	0.3	-0.2
CCSCCOC(=O)c1[nH]c2c(c1C)C(=O)CC(c1cccs1)C2 (configuration not stated)	12.4	55.0*	-0.5	0.1
Cc1ccc(C(=O)CN(C(=O)CCl)c2ccccc2)cc1	1.3	36.4*	-1.1	0.1
SMILES	MITF inh	TEAD-YAP inh	GPR151 activ	FBW7 activator
O=C(c1ccc(C(F)(F)F)cc1)N1CCC(c2cccnc2)CC1	-2.0	-4.5	-0.5	0.0
COc1cccc(C(=O)Nc2ccc(Nc3cc(-n4cccn4)ncn3)cc2)c1	-5.5	67.9*	1.5	0.1
O=C(Nc1cc(C(F)(F)F)ccc1Cl)c1ccc(Cl)c([N+](=O)[O-])c1	1.6	44.9*	-0.6	-0.1
CCCN(CCC)S(=O)(=O)c1ccc(NC(=O)/C=C/c2ccccc2)cc1	16.9	5.1	0.1	0.9
COc1cc(-c2nc3sc(C)c(C)c3c(=O)o2)cc(OC)c1OC	-2.6	-3.8	0.0	2.3*
COc1ccc(/C=C2/C(=O)NC(=O)N(c3ccc(C)cc3)C2=O)c(OC)c1	16.6	6.6	0.6	0.5
COC(=O)c1cccc2c1NC(c1ccc(C(=O)O)cc1)C1CC=CC21 (configuration not stated)	68.5*	5.2	0.6	-1.7
CN(CC(=O)Nc1ccc(Cl)cc1)C(=O)CCl	-13.0	71.4*	0.2	-0.1
COc1ccc(C2=Nn3c(nnc3-c3ccc(OC)cc3)SC2)cc1	0.4	49.3*	1.2	0.0
COc1ccc(S(=O)(=O)Nc2cccnc2)cc1C	-0.2	16.1	-1.1	0.3
CN1CCN(C2CCN(c3cccc(Cl)c3)CC2)CC1CCO (configuration not stated)	16.5	-6.8	-0.9	0.2
CCOc1ccccc1-c1cc(C(=O)N/N=C(/C)c2ccc(OC)c(OC)c2)[nH]n1	9.0	39.5*	0.5	0.3
COc1ccc(O)c(/C=N/NC(=O)c2ccc(NC(=O)c3ccccc3Cl)cc2)c1	0.6	34.1*	2.2	0.0
O=C(c1ccccc1)N1CCN(S(=O)(=O)c2ccccc2[N+](=O)[O-])CC1	-6.7	9.6	0.7	0.0
CCN(Cc1ccncc1)Cc1ccc2c(c1)CN(C(=O)CCCn1cncn1)CCO2	5.3	11.5	-0.7	0.4
CC(=O)NC(c1ccccc1C)c1ccc2cccnc2c1O (configuration not stated)	23.7	84.7*	-0.6	-0.6
NNC(=O)Nc1cccc2nsnc12	10.8	66.0*	-1.5	1.6
C/C(=N\Nc1ccc(C(=O)O)cc1)c1cccc(Br)c1	5.0	-77.8	-1.7	0.1
Cc1cc(N)n(-c2ccccc2C(F)(F)F)n1	14.6	5.5	0.2	0.0
O=C(Nc1ccc2scnc2c1)c1ccc2ccccc2c1	6.5	66.0*	-4.8	-0.1
CC[n+]1c(/C=C/c2ccc(OC)c(OC)c2)ccc2ccccc21	15.0	58.8*	1.3	1.5
CCCn1c2ccccc2c2nc3cc(OC)c(OC)cc3nc21	-9.6	9.6	2.1	3.7*
O=C(NCCO)/C(=C\C=C\c1ccccc1)NC(=O)c1ccccc1Cl	-6.9	7.7	0.5	0.1
O=C(NN1C(=O)CSC1=S)c1ccccc1	-7.6	0.9	0.5	0.0
CCNc1nc(NCC)nc(Sc2ccc([N+](=O)[O-])cc2[N+](=O)[O-])n1	0.9	50.5*	-0.3	0.0
Cc1ccc(-c2ccc3c(c2)CC(CNC(=O)Cc2nc(-c4ccccc4)n[nH]2)O3)nc1 (configuration not stated)	6.6	1.2	0.9	-0.1
Cn1cc(-c2ccc3cnc(Nc4ccc(-n5cnc(C(C)(C)C)n5)cc4)nc3c2)cn1	-4.6	13.9	0.7	-0.3
Cn1c(-c2ccccc2)cnc1SCC(=O)Nc1ccc2c(c1)OCCO2	-2.0	5.4	3.8	-0.2
